Measurements: PubChem BioAssay (Tox21)
Results filed as inconclusive are left out. Where a call stands in place of a potency, no number is given. Calls of active or inactive are those of the source. Calls come from the whole dose curve; as a rule, active = well fitted cell-killing curve with a large enough effect in the repeat runs; inconclusive = weak or mixed curves; inactive = no such curve, though single readings can be large or run the other way.

Assay: qHTS assay to identify small molecule antagonists of the androgen receptor (AR) signaling pathway - cell viability counter screen (AID 743033; note: nearly all actives have a fitted effect of over 45% in size)
Conditions: AR-bla HEK293 viability, CellTiter-Glo luminescence, 16 h; series mostly up to 58.5 µM

Structure (SMILES)	Potency	activity change, negative = cytotoxicity
C[C@H]1NCc2cc(-c3ccc4c(=O)c(C(=O)O)cn(C5CC5)c4c3OC(F)F)ccc21	inactive	
Cl[Si](Cl)(c1ccccc1)c1ccccc1	inactive	
CC(C)CCCCCOC(=O)CCS	inactive	
COCCOc1cc2cc(C(=O)NC3CCN(C(C)C)CC3)n(CC(=O)Nc3ccc(Cl)cn3)c2cn1	inactive	
Nc1nc(-c2ccccc2)cs1	inactive	
CCCCCCCCCCCC(=O)OCC(C)OC(=O)CCCCC(=O)O (stereo not given)	inactive	
O=S(=O)(O)c1ccc(Nc2nc(Nc3ccc(/C=C/c4ccc(Nc5nc(Nc6ccc(S(=O)(=O)O)cc6)nc(N(CCO)CCO)n5)cc4S(=O)(=O)O)c(S(=O)(=O)O)c3)nc(N(CCO)CCO)n2)cc1	inactive	
CCC(COC(=O)CCS)(COC(=O)CCS)COC(=O)CCS	inactive	
COc1cccc(OC)c1C(=O)O	inactive	
CCOC(=O)NNc1ccc(N(CC)CC(C)O)nn1 (stereo not given)	inactive	
C1CCC(SSC2CCCCC2)CC1	inactive	
CC(C)(C)CC(C)(C)c1ccc(Nc2ccc(C(C)(C)CC(C)(C)C)cc2)cc1		1.05% [at 7.04 µM] (inactive)
C=CCCC(=O)/C=C/C1C(C)=CCCC1(C)C (stereo not given)	inactive	
ClCCl	inactive	
COc1ccc(-c2coc3cc(O)ccc3c2=O)cc1	inactive	
CC(C)Cn1cnc2c(N)nc3ccccc3c21	inactive	
CN(C)Cc1ccccc1O	inactive	
c1ccc(SSc2ccccc2)cc1	inactive	
Cc1nc2n(c(=O)c1CCN1CCC(c3noc4cc(F)ccc34)CC1)CCCC2	inactive	
Nc1ccc(Oc2ccc(Cl)cc2)cc1	inactive	
